Test results: ChEMBL document CHEMBL4513216, “Probing the Open Global Health Chemical Diversity Library for Multistage-Active Starting Points for Next-Generation Antimalarials” (ACS Infect Dis, 2020)
Screen size: about 68,000 compounds; about 2,700 (4%) showed an effect of 50% or more. This is one part of a sample in which strong results are shown more often than they occur.

Tested on: Plasmodium berghei
Assay: Screen against P. berghei liver stage (PbLuc), transformed with Luciferase, at 2uM
Format: functional, HepG2
Settings: tested at 2 uM

SMILES | INHIBITION [%]
COCCn1ccc(=O)c(OCC(=O)Nc2ccc(OC)c(Cl)c2)c1C | 30.58
CC(=O)N1CCC(Oc2ccc(C#N)cn2)CC1 | -1.02
CCC1CN(c2nnc(C)c(C)c2C#N)CCO1 (centres undefined) | 11.18
Cc1noc(C)c1-c1cc(CC2CCN(C(=O)c3cc[nH]n3)C2)ncn1 (centres undefined) | -15.34
CN(C)CC1CN(c2ncnc3[nH]ccc23)CCO1 (centres undefined) | -35.72
O=C(Nc1cccnc1)C1=Cc2ccccc2OC1 | 3.62
Cc1nn(C)c(Cl)c1C1CCCN1C(=O)c1cc[nH]n1 (centres undefined) | 47.57
O=C(NCCn1ccnc1)N1CCN(c2nccs2)CC1 | -16.42
CN(Cc1nnc2n1CCC2)C(=O)c1ccc2c(c1)CCO2 | 29.42
Cc1cccc(C(=O)N2CC(=O)N(c3ccccc3Cl)CC2C)n1 (centres undefined) | 6.75
Cc1noc(C)c1CN1CCC2(CCN(Cc3cccc(F)c3)CC2)C1 | 24.04
CN1C(=O)C2(CCCN(C(=O)c3cccnc3O)C2)c2ccccc21 (centres undefined) | -23.27
Cc1cc(C)n(C2CCCN(C(=O)CCCc3ccccn3)C2)n1 (centres undefined) | -5.15
O=C(O)c1nnn(-c2ccccc2F)c1-c1ccncc1 | 37.61
NC(=O)C1CN(C(=O)Nc2ccc(SC(F)(F)F)cc2)CCO1 (centres undefined) | -31.17
CN1CCCC[C@@H]2[C@H]1[C@@H](c1ccccc1)CCN2C(=O)c1ccccc1 | -60.34
Cn1cccc1C(=O)N1CCc2ncnc(C3CC3)c2CC1 | 11.72
CSCc1cccc(S(=O)(=O)NCCCn2ccnc2)c1 | 16.48
CNC(=O)COc1ccc(CNCc2c(C)nn(C)c2N(C)C)cc1 | -5.7
COc1ccc(-c2csc3c2c(N)nc(=O)n3CC(N)=O)cc1 | 23.16
CCn1ccnc1CN1CCN(c2nccc(OC)n2)CC1C (centres undefined) | 72.05
CC(C)COC(=O)N1CCCN(C(C)c2nc(C(C)C)no2)CC1 (centres undefined) | 4.49
CCCc1cc(C(=O)N(C)Cc2cccc3cnccc23)n(C)n1 | 19.91

SMILES | INHIBITION [%]
CCc1cnc(CN(C(C)=O)C2CCN(CCN3CCCCC3)C2)o1 (centres undefined) | 56.02
CS(=O)(=O)N[C@@H]1CCN(Cc2cccnc2)[C@H]1Cc1ccccc1 | 7.26
COCCCN1Cc2cccc(NC(=O)c3cc(F)ccc3F)c2C1 | -9.01
O=C(O)[C@]12CCCN(Cc3ccsc3)C[C@H]1CN(c1ccccn1)C2 | 27.73
Cc1ccccc1-c1ncc(CNCc2csc(C(C)C)n2)s1 | -17.01
CCS(=O)(=O)N1CCC2(CN(Cc3ccc(C)o3)C2)C1 | 54.23
COCCCN1CC2(CCN(C(=O)c3ccc(=O)n(C)c3)CC2)CC1=O | 44.23
Cc1cc(N2CCC(O)(CN(C)C(=O)CCN)CC2)c2cnccc2n1 | 57.47
O=C(CCN1CCC(C(=O)c2cc(F)ccc2F)CC1)NC1CC1 | 34.93
CCn1ccc(NC(=O)C2CCC(=O)N2Cc2ccc(C)o2)n1 (centres undefined) | 45.14
CCS(=O)(=O)N1Cc2[nH]nc(COCc3cccnc3)c2C1 | -2.81
CCS(=O)(=O)N1CCc2ccc(NC(=O)Nc3ccc(F)cc3F)cc21 | 36.98
Cc1nc(C)c(CN2CCOC(Cc3ccccc3Cl)C2)nc1C (centres undefined) | 63.37
CCOc1ncccc1C(=O)N1CCCC1Cn1nc(C)cc1C (centres undefined) | 11.95
Cc1ccc(C(C)N(C)Cc2nc3c(cnn3C)c(=O)[nH]2)cc1 (centres undefined) | 28.65
CCOCc1cccc(S(=O)(=O)Nc2ncc(C)s2)c1 | 44.59
O=C(Nc1cccc(CNCc2csc(Br)c2)c1)C1CC1 | -0.64
CCN(C(=O)CN(CC(N)=O)C(C)C)C1=CCCC1 | 25.21
Cc1c(C(=O)N(C)C)cccc1N(C)S(C)(=O)=O | -0.02
CCC(C)NC(=O)CCc1ccc(OCC(F)(F)F)c(OC)c1 (centres undefined) | 51.94
CC(C)c1ccc(OCCC(=O)N2CCC(CC(N)=O)CC2)cc1 | 31.19
CS(=O)(=O)Cc1nc(CN2CCCc3sccc3C2)cs1 | 38.67
CN1C[C@H](O)[C@]2(CCN(Cc3ccc(F)c(F)c3)C2)S1(=O)=O | 6.4

SMILES | INHIBITION [%]
CCc1ccc(-c2cc(C(F)(F)F)nc(N3CCC(N)CC3)n2)cc1 | 16.36
Cc1cnn(CC(C)NCc2nc(-c3ccoc3)no2)c1 (centres undefined) | 59.68
Cc1c(C)n2c(SCC(=O)N3CCOCC3)nnc2[nH]c1=O | 33.59
CC(C)c1ncc(CN2C[C@@H](CN3CCC(O)CC3)[C@@H](CO)C2)cn1 | -142.15
c1cnc(N2CCC3(CCCN(Cc4ccncc4)C3)CC2)nc1 | 4.89
CC1COCCN1Cc1nc(-c2ccc(Br)s2)no1 (centres undefined) | 17.31
Cc1cc(NC(=O)CN(C)CC2CCCN2c2cccnn2)n(C)n1 (centres undefined) | 51.03
CC(CS(C)(=O)=O)NCc1cc(Cl)ccc1F (centres undefined) | 50.53
CCn1ccnc1CN1CCN(C(C)C(=O)NCc2ccco2)CC1 (centres undefined) | -17.18
CCCn1nccc1NC(=O)CN1CCCC1Cn1cccn1 (centres undefined) | 33.9
COC(=O)N1CC2(CCNCC2)c2cc(Cl)ccc21 | 22.71
Cc1ccc([C@@]2(O)CC[C@@H]3CN(S(=O)(=O)c4cn(C)nc4C)C[C@@H]32)cc1 | 55.74
CN(CCc1ccccn1)c1cc(N2CCCCC2)ncn1 | 26.74
CCOc1ccc2ccccc2c1CNCC1CCNCC1 | -14.75
CS(=O)(=O)NCC1CCCN(c2ccc(C#N)cn2)C1 (centres undefined) | -0.3
CC(CNC(=O)N1CCS(=O)(=O)CC1)Cc1cccs1 (centres undefined) | 8.03
Cc1cccc(CN2CCCCC23CCNC3)n1 (centres undefined) | 22.16
Cc1cc(C(=O)N(C)Cc2cccs2)nc(N2CCCCC2)n1 | -14.24
Cc1ccc2c(c1)C1(CCNCC1)CN2C(=O)CN(C)C | 15.58
O=C(CC1CCCC1)N1CCOC(c2nc(-c3ncccn3)no2)C1 (centres undefined) | 57.82
COc1ccc(F)c(CN2CCCC(O)(CNCC(C)(C)C)C2=O)c1 (centres undefined) | 70.81
CCC(CO)NC(=O)c1cc(COc2ccc(OC)cc2Cl)[nH]n1 (centres undefined) | 45.82
COc1ncnc(N(C)C)c1NC(=O)Cc1cc(F)ccc1F | -73.79
